Calls of active or inactive are those of the source. How the source made its calls: active means hit-call score of the fitted dose curve at least 0.9, where 1 is the maximum; inactive means score below 0.9.
read-out: 3-Hydroxy-3-Methylglutaryl-CoA Synthase 2 (HMGCS2), HMGCS2 (gene 3158); assay: LTEA_HepaRG_HMGCS2: Life Technologies and Expression Analysis (LTEA) Assay for 3-Hydroxy-3-Methylglutaryl-CoA Synthase 2 (HMGCS2) using HepaRG (AID 2283504); conditions: mRNA level, 48 h; actives raise or lower the signal
Experimental: LTEA_HepaRG is a cell based, multiplexed-readout assay that uses HepaRG, a human liver cell line, with measurements taken at 48 hours after chemical dosing on a 96-well plate.LTEA_HepaRG_HMGCS2 is one of 102 assay component(s) measured in the LTEA HepaRG cell culture assay. It is a marker of Steatosis.Data from the assay component LTEA_HepaRG_HMGCS2 was analyzed into 1 endpoint. This assay endpoint, LTEA_HepaRG_HMGCS2, was analyzed with bidirectional fitting relative to DMSO as the negative control and baseline of activity. Using a type of inducible reporter, measures of mRNA induction for gain or loss-of-signal activity can be used to understand regulation of transcription factor activity. To generalize the intended target to other relatable targets, this assay endpoint is annotated to the lyase intended target family, where the subfamily is HMG-CoA synthase.
A total of 1060 chemcials from the ToxCast library were tested in eight-point concentration-response experiments. Cell culture and cytotoxicity assays were conducted at Thermo Fisher Scientific's Custom Services facility (Madison, WI). A single lot of human HepaRG cells (Thermo Fisher Scientific, Frederick, MD) was used for the cell culture experiments. 96-well format collagen type I coated plates of human HepaRG cells were prepared using established methods. Briefly, cryopreserved HepaRG cells were thawed, plated at a density of approximately 100,000 cells/well in HepaRG Thaw, Plate, and General Purpose media (HPRG770, Thermo Fisher Scientific), and incubated for 48 hours. 0.5% DMSO was selected as vehicle control to balance the requisite need of DMSO in HepaRG cultures to maintain differentiation (for example, baseline metabolism, proportions of hepatocytes vs. cholangiocytes), while enabling further hepatic receptor pathway activation (for example, PXR and CAR) in response to chemical exposure. 48 hours after plating, the culture medium was replaced with HepaRG Serum-Free Incudtion Media. Cells were exposed to each test chemical in duplicate and maintained in CO2 incubators for another 48 hours. Chemical plates were thawed to room temperature and 200x concentrations of treatment groups were prepared. 8-point conentration-reponse curves were made with the highest exposure at 100 uM, followed by half-log dilutions, all in 0.5% DMSO. Each test plate contained variouse controls, induction positive controls (1mM phenobarbital), cytotoxicity positive controls ([…] aflatoxin B1), vehicle controls (0.5% DMSO), and total lysis controls (0.5% DMSO). Cell morphology images were taken using an Essen IncuCyte FLR automated microscope, with six 96-well plates imaged in about 24 minutes. Images were captured and exported and JPEG files. Spent culture media was transfered to black-well plates for the LDH assay, and remaining media was sorted at -80 C for later use. Cells were treated with RLT buffer and frozen until shipped for gene expression analysis. Total RNA was isolated from the cell suspension in 75 uL of Buffer RLT (Qiagen, Germantown, MD 20874) by Quintiles/Expression Analysis (Durham, NC) using a custom isolation procedure. Total RNA from each plate well was transferred to a preamplification plate. Fluidigm's 96.96 Dynamic ArrayTM (Fluidigm, Amsterdam, the Netherlands) technology was used for gene expression analyses by quantitative reverse transcription polymerase chain reaction (qRT-PCR, performed by Quintiles/Expression Analysis, Durham, NC)89. Standard TaqManTM Assays (Applied Biosystems/ThermoFisher Scientific, Foster City, CA) were used to assess the expression of 93 genes selected based on their selectivity and sensitivity to important hepatic receptors known to be modulated by environmental chemicals; importance in human hepatocyte functionality; and hepatotoxicity. […]

| SMILES | outcome | AC50 |
| --- | --- | --- |
| COP(=O)(NC(C)=O)SC (stereo not given) | inactive |  |
| CCCCSP(=O)(SCCCC)SCCCC |  | 50 µM (active) |
| S=C1NCCN1 | inactive |  |
| CON=C(C(=O)OC)c1ccccc1CON=C(C)c1cccc(C(F)(F)F)c1 | inactive |  |
| CCOP(=S)(OCC)Oc1ccc([N+](=O)[O-])cc1 | inactive |  |
| FC(F)C(F)(F)OCC(Cn1cncn1)c1ccc(Cl)cc1Cl (stereo not given) |  | 39.5 µM (active) |
| CCOP(=S)(OCC)SCCSCC | inactive |  |
| CC(COc1ccc(Oc2ccccc2)cc1)Oc1ccccn1 (stereo not given) |  | 12.6 µM (active) |
| C=C(C)[C@H]1Cc2c(ccc3c2O[C@@H]2COc4cc(OC)c(OC)cc4[C@@H]2C3=O)O1 |  | 1.7 µM (active) |
| CSC1=N[C@@](C)(c2ccccc2)C(=O)N1Nc1ccccc1 |  | 35.3 µM (active) |
| CSc1nc(NC(C)C)nc(NC(C)C)n1 |  | 50 µM (active) |
| CN(C)[C@@H]1C(=O)C(C(N)=O)=C(O)[C@@]2(O)C(=O)C3=C(O)c4c(O)cccc4[C@@](C)(O)[C@H]3[C@H](O)[C@@H]12 | inactive |  |
| COP(=O)(OC)SCn1c(=O)oc2cc(Cl)cnc21 | inactive |  |
| CCOP(=S)(OCC)Oc1ccc2c(C)c(Cl)c(=O)oc2c1 |  | 51.8 µM (active) |
| CCCCOC(=O)c1ccccc1C(=O)O | inactive |  |
| CCC(=O)Nc1ccc(Cl)c(Cl)c1 | inactive |  |
| CC(=NC#N)N(C)Cc1ccc(Cl)nc1 | inactive |  |
| C[N+]1(C)CCCCC1 | inactive |  |
| CC1=NNC(=O)N(/N=C/c2cccnc2)C1 | inactive |  |
| CCOP(=S)(OCC)OC(Cl)C(Cl)(Cl)Cl (stereo not given) | inactive |  |

| SMILES | outcome | AC50 |
| --- | --- | --- |
| CCCCOC(=O)[C@@H](C)Oc1ccc(Oc2ccc(C#N)cc2F)cc1 |  | 25.8 µM (active) |
| COc1cc(OC)nc(Sc2cccc(Cl)c2C(=O)O)n1 | inactive |  |
| COc1ccc(C(=CC(=O)N2CCOCC2)c2ccc(Cl)cc2)cc1OC | inactive |  |
| N#CSCSC#N |  | 82.1 µM (active) |
| CCCOCC(=Nc1ccc(Cl)cc1C(F)(F)F)n1ccnc1 |  | 53.2 µM (active) |
| CC(Oc1cccc(Cl)c1)C(=O)O (stereo not given) | inactive |  |
| CN(C)NC(=O)CCC(=O)O | inactive |  |
| CCC(=NOC/C=C/Cl)C1=C(O)CC(C2CCOCC2)CC1=O (stereo not given) | inactive |  |
| CCCSP(=O)(OCC)Oc1ccc(Br)cc1Cl (stereo not given) | inactive |  |
| CCOP(=O)(OCC)Oc1cc(C)nc(C(C)C)n1 | inactive |  |
| CCNc1nc(Cl)nc(NC(C)(C)C#N)n1 | inactive |  |
| COc1cccc(C(=O)NN(C(=O)c2cc(C)cc(C)c2)C(C)(C)C)c1C | inactive |  |
| CNc1cnn(-c2cccc(C(F)(F)F)c2)c(=O)c1Cl |  | 9.92 µM (active) |
| C#CCC1=C(C)C(OC(=O)C2C(C=C(C)C)C2(C)C)CC1=O (stereo not given) | inactive |  |
| CC(C)=CC1C(C(=O)OCN2C(=O)C3=C(CCCC3)C2=O)C1(C)C (stereo not given) | inactive |  |
| O=[N+]([O-])c1cc(C(F)(F)F)c(Cl)c([N+](=O)[O-])c1Nc1ncc(C(F)(F)F)cc1Cl |  | 36.5 µM (active) |
| CCOP(=O)(SC(C)CC)N1CCSC1=O (stereo not given) |  | 21.3 µM (active) |
| COP(=O)(OC)OC(Br)C(Cl)(Cl)Br (stereo not given) | inactive |  |
| CCOC(=O)CC(SP(=O)(OC)OC)C(=O)OCC (stereo not given) | inactive |  |
| CCCCN(CC)c1c([N+](=O)[O-])cc(C(F)(F)F)cc1[N+](=O)[O-] | inactive |  |

Source: PubChem BioAssay (EPA / NIEHS)
